# Screening results as filed in PubChem.
# TDP1 cell CPT – qHTS for Inhibitors of human tyrosyl-DNA phosphodiesterase 1 (TDP1): qHTS in cells in presence of CPT; Potency, µM (series often up to 46.2 µM), inactives show at the top dose activity change, negative = growth inhibition, actives largely listed as inhibitors; 420,000 tested, 12% active; chicken DT40 Tdp1-/-;hTDP1 cells + 20 nM CPT, ATP luminescence, 48 h; further: nearly all actives have a fitted effect of over 55% in size
#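 Chicken DT40 Tdp1-/- cells complemented with human TDP1, 400 cells/well, exposed to compounds plus 20 nM camptothecin for at least 48 h at 37 C; viability read as ATP content by CellTiter-Glo luminescence.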
# KB-3-1 tox – qHTS assay for MDR1-selective chemotherapeutics: Primary screen using the parental adenocarcinoma cell KB-3-1; KB-3-1 viability, CellTiter-Glo ATP luminescence, 72 h; Potency, µM (titrated, usually from 46.1 µM), most hits filed as cytotoxic; 400,000 tested, 1.4% active; AID 1347075, 2019; further: nearly all actives have a fitted effect of over 60% in size
#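 Luminescent ATP read-out (CellTiter-Glo) measures survival of drug-naive KB-3-1 cells after 72 h compound exposure at 37 °C. Titration series was screened from lowest to highest concentration, with DMSO vehicle plates as background controls.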
# HT1080 IDH1KD tx – qHTS for induction of synthetic lethality in tumor cells producing 2HG: qHTS for the HT-1080-IDH1KD cell line. 360,000 tested, 2% active. Potency, µM (doses to about 46.1 µM), without a hit: at the highest dose activity, negative = toxicity, actives largely listed as cytotoxic. HT-1080 IDH1 knockdown viability, ATP luminescence, 48 h;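 further: 0% = DMSO wells and -100% = cell-free medium wells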
#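 IDH1KD HT-1080 cells, 750/well, RPMI + 5% FBS; compound pinned after 2 h settling; 48 h, 37 °C; CellTiter-Glo luminescence; % activity normalised to DMSO and no-cell wells; curves fitted, classed by r2 and efficacy.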
# KB-V1 cytotox – qHTS assay for MDR1-selective chemotherapeutics: Primary screen using the drug-selected MDR subline cells KB-V1; Potency, µM (highest dose often 46.1 µM), hits mostly cytotoxic; KB-V1 MDR cells viability, CellTiter-Glo, 72 h; 400,000 tested, 3.4% active; further: nearly all actives have a fitted effect of over 60% in size
#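 Drug-selected KB-V1 cells, grown in DMEM lacking phenol red with 10% FBS, receive compound titrations; after three days at 37 degrees C, surviving cell ATP is quantified by CellTiter-Glo luminescence and responses normalized and curve-fitted.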
# HT1080-NT tox – qHTS for induction of synthetic lethality in tumor cells producing 2HG: qHTS for the HT-1080-NT fibrosarcoma cell line; HT-1080-NT fibrosarcoma viability, CellTiter-Glo ATP luminescence, 48 h; Potency, µM (highest dose often 46.1 µM), for inactives: at the highest dose activity, negative = less viability, usual class: cytotoxic; 360,000 tested, 1.6% active; AID 686970, 2013;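 further: NT is the 2HG producing partner of a matched IDH1 knockdown line; 0% = DMSO-treated cells and -100% = media-only wells without cells; nearly all actives have a fitted effect of over 55% in size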
#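 Read-out is CellTiter-Glo luminescence after 10 minutes at room temperature, following 48 hours' compound treatment of HT-1080-NT cells (750 cells/well, RPMI, 5% FBS, 37 degrees C).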
# DT40 TDP1 no CPT – qHTS for Inhibitors of human tyrosyl-DNA phosphodiesterase 1 (TDP1): qHTS in cells in absence of CPT | DT40 Tdp1-/- hTDP1 cells, no CPT, ATP luminescence, 48 h | Potency, µM (top dose mostly 46.2 µM), for the others: top-dose activity change, negative = growth inhibition, usual class: inhibitors | 420,000 tested, 15% active | AID 686978, 2013; further: nearly all actives have a fitted effect of over 55% in size
#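 A cellular qHTS used chicken DT40 cells lacking endogenous Tdp1 but carrying stably transfected human TDP1. Compounds were applied without camptothecin, and cell growth kinetics were judged by ATP-dependent luminescence after ≥48 hr.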
# * = called active by the depositor; i = inactive; ? = inconclusive; nt = no result given. The list is not random: actives were taken first. Their share in the collection is about 19%. The call rests on the fitted dose curve; in most records, active means well fitted curve in the direction sought with a large enough effect; inconclusive means small, poorly fitted or top-dose-only effect, or another doubt; inactive means no such curve, though single readings can be large; an effect the other way counts as inactive or inconclusive. Unless noted, on the % scale 0 is the no-effect control and ±100 the full control effect; potency means the concentration at half of the fitted maximal effect.
SMILES,TDP1 cell CPT,KB-3-1 tox,HT1080 IDH1KD tx,KB-V1 cytotox,HT1080-NT tox,DT40 TDP1 no CPT
Cc1cccc(C)c1NC(=O)Cn1cc(C=O)c2ccccc21,20.6µM*,i,-5.6%,i,-5.6%,8.2µM*
Cc1cccc2nc(CSc3ccccc3N)cn12,-9.4%,i,1.1%,i,-9.0%,?
CC(=O)c1ccc(N2CCN(C(=O)C3CCN(S(=O)(=O)Cc4ccccc4)CC3)CC2)cc1,-23.6%,i,7.1%,i,3.2%,?
Cc1ccc2c(CC(=O)OCc3cc(=O)n4c(n3)sc3ccccc34)coc2c1,-4.1%,i,7.3%,?,8.1%,-26.1%
O=C(NCc1ccccc1)c1ccc2c(c1)N(Cc1ccccc1)C(=O)c1ccccc1S2(=O)=O,-8.9%,nt,nt,nt,nt,?
CCN(CC)S(=O)(=O)c1ccc(N2CCCC2)c(NC(=O)Cc2ccccc2)c1,?,i,9.2%,i,-1.9%,14.6µM*
COc1ccc2c(Sc3ccccc3)c(C(=O)NCCN(C)C)[nH]c2c1,?,?,nt,i,nt,?
O=C(O)c1ccc(N2C(=O)CSC2=S)cc1,?,i,9.7%,i,?,?
Cc1cccc(OCCCC(=O)O)c1,-5.3%,i,-1.0%,?,5.0%,-12.6%
CCN1C(=C2C(=O)c3ccccc3C2=O)C=Cc2ccccc21,-29.2%,?,8.0%,1.84µM*,8.4%,-19.7%
CCN(CC)CCC(c1ccc(N(C)C)cc1)c1c(OC)cc(OC)c2ccc(=O)oc12 (configuration not stated),10.3µM*,i,-8.7%,i,-2.3%,13µM*
CCNC(=S)Nc1ccc(Cl)c([N+](=O)[O-])c1,-16.0%,i,-8.6%,?,-5.4%,?
Cn1c(=O)c2[nH]c(CCCCCCCc3nc4ccccc4[nH]3)nc2n(C)c1=O,23.1µM*,i,-5.6%,i,-23.5%,13µM*
Cc1cccn2c(=O)cc(COC(=O)C(C)Oc3ccccc3)nc12 (configuration not stated),-3.6%,i,6.8%,i,7.7%,-11.8%
CCN(CC(=O)Nc1c(F)cccc1F)C(=O)C1CCCO1 (configuration not stated),-8.8%,i,9.4%,i,7.8%,7.7%
CCOc1ccc(CCN2C(=S)N([C@@H](CC(C)C)CN3CCC[C@@H]3CN3C(=S)NC[C@@H]3CC(C)C)C[C@@H]2CC(C)C)cc1,?,i,4.5%,i,-14.3%,?
Nc1ccc(Oc2ccc([N+](=O)[O-])cc2[N+](=O)[O-])cc1,18.4µM*,i,?,i,-14.8%,?
CCCCC(=O)NC(c1ccc(OC)cc1)c1ccc2cccnc2c1O (configuration not stated),5.8µM*,?,?,i,?,9.2µM*
C=CCn1c(COc2cccc(C)c2)nnc1SCC(=O)NC(=O)NCc1ccco1,-7.0%,i,16.8%,i,9.2%,3.4%
CCN(CC)S(=O)(=O)c1ccc2oc(Nc3ccc(OC)cc3OC)nc2c1,?,i,?,?,?,18.4µM*
CCOC(=O)C1CCN(C(=O)Cn2ncc3c4ccccc4n(Cc4ccccc4)c3c2=O)CC1,8.2µM*,nt,nt,nt,nt,7.31µM*
COc1cc(NC(=O)COc2ccc(-n3cnnn3)cc2)cc(OC)c1OC,23.1µM*,i,-0.9%,i,-9.2%,?
O=C(/C=C/c1cccc(Br)c1)NC1CCN(Cc2ccccc2)CC1,?,i,?,i,-12.8%,23.1µM*
O=C(CCc1ccccc1)NCCc1csc(-c2cccc(F)c2)n1,?,i,nt,i,nt,18.4µM*
CSc1ccc(CSCC(=O)N2CCN(S(=O)(=O)c3ccc(C)cc3C)CC2)cc1,25.9µM*,?,-2.3%,?,-4.3%,?
SMILES,TDP1 cell CPT,KB-3-1 tox,HT1080 IDH1KD tx,KB-V1 cytotox,HT1080-NT tox,DT40 TDP1 no CPT
COc1ccc(-c2onc(C)c2-c2ccccc2)c(O)c1,?,?,16.4µM*,?,?,18.4µM*
Fc1ccc(C2=CC(c3ccc(Br)o3)n3ncnc3N2)cc1 (configuration not stated),?,i,-1.8%,i,11.1%,?
COc1ccc(OC)c(NC(=S)N2c3ccccc3CC2C)c1 (configuration not stated),-25.9%,i,-2.5%,i,-3.8%,-1.1%
Cc1c(C(=O)Nc2ccc(S(=O)(=O)NCC3CCCO3)cc2)cccc1[N+](=O)[O-] (configuration not stated),?,i,-1.5%,i,-0.2%,?
COc1ccc(-c2csc(NC(=O)c3c(OC)cccc3OC)n2)cc1,-29.5%,i,-0.2%,i,4.1%,?
O=C(CCCN1CCC(O)(c2ccc(Br)cc2)CC1)c1ccc(F)cc1,?,i,nt,?,nt,?
Cc1ccc2[nH]c(=O)c3cc(C(=O)N(C)c4ccc(Br)cc4)sc3c2c1,3.66µM*,i,nt,i,nt,3.26µM*
Cc1cc(=O)oc2c(C)c(OCC(=O)N3CCN(c4ccc(F)cc4)CC3)ccc12,23.1µM*,i,-11.9%,?,-26.4%,23.1µM*
Cc1ccc(C(=O)N(CCc2ccccc2)Cc2ccccc2)cc1S(=O)(=O)N1CCCCC1,?,?,-9.1%,i,-20.5%,18.4µM*
Cc1ccc(C(=O)c2nccn2C)cc1C,3.7%,i,10.1%,i,23.3%,-17.0%
CC(=O)c1sc2nc(-c3ccco3)ccc2c1N,?,i,-0.5%,?,-17.7%,?
O=C(CN(Cc1ccccc1)C(=O)c1ccco1)NCc1ccc(F)cc1,-12.7%,i,0.3%,i,-3.6%,-12.8%
CC1(C)Cc2ccccc2C2=NNC(=O)C2=N1,16.4µM*,?,7.31µM*,?,23.1µM*,10.3µM*
CN(CCc1ccc(Cl)c(Cl)c1)C[C@@H](O)COc1ccc(NS(C)(=O)=O)cc1,?,nt,nt,nt,nt,23.7µM*
O=c1cnc2cnc(Oc3cccc(Cl)c3)nc2n1C1CC1,-7.8%,nt,nt,nt,nt,-25.6%
CC(C)c1ccc(NC2CCCN(C(=O)c3ccc(N4CCOCC4)cc3)C2)cc1 (configuration not stated),?,i,-12.8%,?,-9.5%,16.4µM*
CCn1ccc2c(OCC(=O)Nc3ccccc3C(F)(F)F)cccc2c1=O,14.6µM*,i,nt,?,nt,20.6µM*
CCCn1c2ccccc2c2cnn(CC(=O)Nc3cccc(C(=O)OCC)c3)c(=O)c21,-22.0%,nt,nt,nt,nt,-20.4%
NS(=O)(=O)c1ccc(NC(=S)Nc2ccc(S(=O)(=O)Nc3nccs3)cc2)cc1,-6.7%,i,24.4%,i,10.9%,-0.2%
